Test results from PubChem BioAssay (NCATS).
Several values for one entry are separate records, joined by “and”; a condition that tells them apart may be missing. Equal values may be shown once. Records with an inconclusive call do not appear. Where a call stands in place of a potency, no number is given. Activity calls are given as the source filed them. Unless noted, calls follow the shape of the dose curve; as a rule, active = well fitted inhibition curve with a large enough effect; inconclusive = small, poorly fitted or top-dose-only effect; inactive = flat fitted curve, though single readings scatter.

How the values were obtained:
[1] = biological target: Ubiquitin carboxyl-terminal hydrolase 1 (Homo sapiens) (UniProt O94782); test: Inhibitors of USP1/UAF1: Pilot qHTS (AID 504865);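 also: rhodamine fluorescence freed from ubiquitin-rhodamine substrate followed over time; top concentration of the series differs between compounds; nearly all actives have a fitted effect of over 35% in size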
Chain of Ubiquitin carboxyl-terminal hydrolase 1 (Homo sapiens) (O94782 whole entry, looked up): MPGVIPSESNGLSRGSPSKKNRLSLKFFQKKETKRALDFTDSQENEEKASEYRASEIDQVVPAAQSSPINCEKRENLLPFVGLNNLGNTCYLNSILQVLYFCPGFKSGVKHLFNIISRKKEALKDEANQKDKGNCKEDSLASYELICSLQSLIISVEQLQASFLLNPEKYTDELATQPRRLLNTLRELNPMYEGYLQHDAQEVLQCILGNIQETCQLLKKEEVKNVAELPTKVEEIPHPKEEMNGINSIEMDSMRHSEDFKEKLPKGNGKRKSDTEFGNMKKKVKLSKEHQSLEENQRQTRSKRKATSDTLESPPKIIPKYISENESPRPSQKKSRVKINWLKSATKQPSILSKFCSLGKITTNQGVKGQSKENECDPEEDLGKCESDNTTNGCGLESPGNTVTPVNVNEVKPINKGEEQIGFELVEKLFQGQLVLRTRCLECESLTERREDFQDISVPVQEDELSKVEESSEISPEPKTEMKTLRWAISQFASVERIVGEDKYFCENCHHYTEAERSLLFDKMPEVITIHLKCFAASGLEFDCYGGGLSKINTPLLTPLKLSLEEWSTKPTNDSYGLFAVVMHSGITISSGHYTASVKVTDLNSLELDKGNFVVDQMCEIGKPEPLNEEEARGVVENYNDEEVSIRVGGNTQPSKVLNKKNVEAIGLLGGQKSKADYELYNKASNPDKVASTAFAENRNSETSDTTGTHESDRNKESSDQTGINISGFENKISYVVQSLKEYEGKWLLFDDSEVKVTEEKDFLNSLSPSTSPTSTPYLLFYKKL
Method in brief: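 1nM USP1/UAF1 + cpd, 15 min RT; start w/ Ub-Rho 150nM final; kinetic FL 480/540 nm, 6 reads q60 s. Buffer 50mM HEPES pH 7.8, 0.5mM EDTA, 1mM TCEP, 0.01% Tween-20, 0.1 mg/ml BSA.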

[2] = biological target: Glucocorticoid receptor (Homo sapiens) (UniProt P04150); test: qHTS assay for small molecule agonists of glucocorticoid receptor signaling (AID 588532; active = well fitted curve in the direction sought with a large enough effect in the signal ratio, with a control signal flat; the % refers to the signal ratio); details: HeLa MMTV-bla, beta-lactamase ratio, agonist, 18 h; stronger effect = higher value; percent of dexamethasone control, DMSO zero
Chain of Glucocorticoid receptor (Homo sapiens) (P04150 whole entry, looked up): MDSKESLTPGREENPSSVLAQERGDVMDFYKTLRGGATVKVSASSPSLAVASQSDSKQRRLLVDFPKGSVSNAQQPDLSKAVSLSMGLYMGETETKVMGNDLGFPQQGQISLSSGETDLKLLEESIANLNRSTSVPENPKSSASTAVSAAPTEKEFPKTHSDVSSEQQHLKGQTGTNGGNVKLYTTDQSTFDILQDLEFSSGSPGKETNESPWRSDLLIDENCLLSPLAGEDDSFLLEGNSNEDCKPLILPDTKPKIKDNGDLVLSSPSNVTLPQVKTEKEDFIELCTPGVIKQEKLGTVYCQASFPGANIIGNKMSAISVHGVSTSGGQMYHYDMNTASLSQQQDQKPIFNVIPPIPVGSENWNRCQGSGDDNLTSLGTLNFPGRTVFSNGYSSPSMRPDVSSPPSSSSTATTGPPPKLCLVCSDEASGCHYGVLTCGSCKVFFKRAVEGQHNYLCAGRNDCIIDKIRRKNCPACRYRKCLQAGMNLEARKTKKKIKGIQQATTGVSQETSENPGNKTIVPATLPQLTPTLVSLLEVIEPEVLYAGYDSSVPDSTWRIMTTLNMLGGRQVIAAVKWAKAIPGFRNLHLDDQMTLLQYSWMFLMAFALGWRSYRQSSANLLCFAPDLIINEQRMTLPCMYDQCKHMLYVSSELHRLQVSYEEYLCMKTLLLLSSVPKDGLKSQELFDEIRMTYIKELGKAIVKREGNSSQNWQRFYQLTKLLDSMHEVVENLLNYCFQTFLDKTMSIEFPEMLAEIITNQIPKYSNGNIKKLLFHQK
Method in brief: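 HeLa GRE-bla reporter cells; 18 h compound exposure at 37 C; 2 h CCF4 loading at room temperature; fluorescence at 460 and 530 nm; EC50 by Hill equation.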

[3] = biological target: Glucocorticoid receptor (Homo sapiens) (UniProt P04150); test: qHTS assay for small molecule antagonists of glucocorticoid receptor signaling (AID 588533; active = well fitted inhibition curve with a large enough effect in the signal ratio, with a control signal flat, not every such curve was filed as active; the % refers to the signal ratio;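 also: cells stimulated with 2 nM dexamethasone as agonist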)
Method in brief: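 Antagonist-mode qHTS: compound titrations added to GRE-bla HeLa cells, then dexamethasone 2 nM final; 18 h, 37 C. CCF4 FRET fluorescence normalized to dexamethasone and DMSO; IC50 from Hill fit.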

[4] = qHTS assay for small molecule antagonists of peroxisome proliferator-activated receptor delta signaling (AID 588535; active = well fitted inhibition curve with a large enough effect in the signal ratio, with a control signal flat, not every such curve was filed as active; the % refers to the signal ratio;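 as to max response: cells co-treated with a PPAR-delta agonist as stimulator during compound exposure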); details: HEK293T PPARd-UAS-bla, beta-lactamase FRET ratio, 18 h; 460 nm channel
Method in brief: (§1)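 Fluorescence from CCF4-loaded GeneBLAzer PPAR-delta-UAS-bla HEK293T cells (2 hrs RT loading) quantified reporter inhibition after an 18 hr, 37 C compound exposure across a titration.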

[5] = biological target: Peroxisome proliferator-activated receptor delta (Homo sapiens) (UniProt Q03181); test: as above
Chain of Peroxisome proliferator-activated receptor delta (Homo sapiens) (Q03181 whole entry, looked up): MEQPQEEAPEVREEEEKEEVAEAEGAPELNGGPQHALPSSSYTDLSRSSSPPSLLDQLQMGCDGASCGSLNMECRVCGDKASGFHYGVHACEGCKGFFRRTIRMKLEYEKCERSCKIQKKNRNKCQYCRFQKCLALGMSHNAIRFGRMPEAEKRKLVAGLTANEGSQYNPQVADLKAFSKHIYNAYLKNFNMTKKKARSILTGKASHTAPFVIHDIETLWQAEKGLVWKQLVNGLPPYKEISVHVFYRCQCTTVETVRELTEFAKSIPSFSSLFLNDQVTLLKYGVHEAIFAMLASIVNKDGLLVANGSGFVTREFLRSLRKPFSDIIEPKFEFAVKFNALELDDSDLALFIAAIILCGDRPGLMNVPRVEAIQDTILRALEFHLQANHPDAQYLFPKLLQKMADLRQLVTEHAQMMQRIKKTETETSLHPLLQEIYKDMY
Method in brief: as §1

[6] = biological target: Estrogen receptor (Homo sapiens) (UniProt P03372); test: qHTS assay for small molecule antagonists of estrogen receptor alpha signaling (AID 588513; active = well fitted curve in the direction sought with a large enough effect in the signal ratio, with a control signal flat, not every such curve was filed as active; the % refers to the signal ratio)
Chain of Estrogen receptor (Homo sapiens) (P03372 whole entry, looked up): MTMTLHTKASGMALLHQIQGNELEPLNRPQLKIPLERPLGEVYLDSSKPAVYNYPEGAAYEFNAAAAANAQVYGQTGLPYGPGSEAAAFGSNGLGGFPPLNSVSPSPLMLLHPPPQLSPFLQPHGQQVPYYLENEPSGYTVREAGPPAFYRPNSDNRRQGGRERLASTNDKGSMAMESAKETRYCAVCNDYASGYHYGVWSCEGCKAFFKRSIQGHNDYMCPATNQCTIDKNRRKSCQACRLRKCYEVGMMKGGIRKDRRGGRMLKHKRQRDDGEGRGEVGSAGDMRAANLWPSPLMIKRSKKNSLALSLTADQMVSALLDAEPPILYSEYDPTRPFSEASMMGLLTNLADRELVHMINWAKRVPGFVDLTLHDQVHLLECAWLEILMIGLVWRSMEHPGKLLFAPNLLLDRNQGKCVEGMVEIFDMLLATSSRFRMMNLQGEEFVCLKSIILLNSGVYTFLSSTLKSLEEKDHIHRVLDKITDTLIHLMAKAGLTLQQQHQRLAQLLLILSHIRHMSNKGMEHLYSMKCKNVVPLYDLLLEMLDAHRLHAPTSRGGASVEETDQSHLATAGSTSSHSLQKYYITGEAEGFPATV
Method in brief: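 Beta-lactamase reporter, antagonist mode, HEK 293 GripTite cells; 0.5nM E2 stimulus, 18 h, 37 C; CCF4 dye 2 h RT; fluorescence. IC50 and efficacy from Hill fits, normalized to E2 and DMSO.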

[7] = biological target: Bile acid receptor (Homo sapiens) (UniProt Q96RI1); test: qHTS assay for small molecule antagonists of farnesoid X receptor signaling (AID 588526; calls by dose curve)
Chain of Bile acid receptor (Homo sapiens) (Q96RI1 whole entry, looked up): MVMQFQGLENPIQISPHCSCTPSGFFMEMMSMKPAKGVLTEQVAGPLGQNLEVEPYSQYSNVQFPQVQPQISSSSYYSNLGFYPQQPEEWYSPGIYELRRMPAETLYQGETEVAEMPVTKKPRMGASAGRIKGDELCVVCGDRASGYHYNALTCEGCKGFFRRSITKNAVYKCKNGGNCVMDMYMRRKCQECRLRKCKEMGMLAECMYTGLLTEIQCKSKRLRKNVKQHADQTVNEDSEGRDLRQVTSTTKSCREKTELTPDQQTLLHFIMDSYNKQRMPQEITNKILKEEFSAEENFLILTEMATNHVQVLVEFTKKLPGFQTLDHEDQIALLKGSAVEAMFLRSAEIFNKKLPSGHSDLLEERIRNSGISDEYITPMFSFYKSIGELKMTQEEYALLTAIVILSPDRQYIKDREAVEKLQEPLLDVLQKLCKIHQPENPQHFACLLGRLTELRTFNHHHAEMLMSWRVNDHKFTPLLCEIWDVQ
Method in brief: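 Antagonist mode: titrated compounds tested against chenodeoxycholic acid stimulation (normalized to 50 uM CDCA and DMSO) in GeneBLAzer HEK293T cells for 16 h. Beta-lactamase read by CCF4 fluorescence; IC50 from Hill fits.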

[8] = biological target: Peroxisome proliferator-activated receptor gamma (Homo sapiens) (UniProt P37231); test: qHTS assay for small molecule agonists of peroxisome proliferator-activated receptor gamma signaling (AID 588536; active = well fitted curve in the direction sought with a large enough effect in the signal ratio, with a control signal flat, not every such curve was filed as active; the % refers to the signal ratio)
Chain of Peroxisome proliferator-activated receptor gamma (Homo sapiens) (P37231 whole entry, looked up): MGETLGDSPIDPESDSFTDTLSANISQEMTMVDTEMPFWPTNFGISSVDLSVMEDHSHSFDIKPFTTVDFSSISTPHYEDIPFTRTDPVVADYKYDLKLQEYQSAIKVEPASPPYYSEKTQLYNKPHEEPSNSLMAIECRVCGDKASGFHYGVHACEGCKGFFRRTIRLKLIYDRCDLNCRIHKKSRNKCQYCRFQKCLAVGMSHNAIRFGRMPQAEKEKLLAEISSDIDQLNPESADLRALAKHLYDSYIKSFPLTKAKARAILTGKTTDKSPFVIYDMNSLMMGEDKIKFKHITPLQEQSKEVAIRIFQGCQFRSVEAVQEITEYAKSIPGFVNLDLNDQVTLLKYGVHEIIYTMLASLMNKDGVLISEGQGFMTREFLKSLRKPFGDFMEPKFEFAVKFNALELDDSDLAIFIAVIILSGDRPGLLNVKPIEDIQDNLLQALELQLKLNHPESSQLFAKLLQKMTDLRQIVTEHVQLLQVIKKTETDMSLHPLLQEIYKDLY
Method in brief: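 Cells were plated and held 6–6.5 h at 37 C, then compounds were added as a titration series. After a further 16 h, CCF4 dye was loaded for 2 h at room temperature and emission at 460/530 nm recorded.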

[9] = biological target: Estrogen receptor (Homo sapiens) (UniProt P03372); test: qHTS assay for small molecule agonists of estrogen receptor alpha signaling (AID 588514; calls by dose curve; also: nearly all actives have a fitted effect of over 70% in size)
Method in brief: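 Efficacy is expressed against 20 nM 17-beta-estradiol (100%) and DMSO basal (0%); EC50 from Hill equation. Assay: beta-lactamase reporter in ER-alpha-UAS-bla HEK 293 cells, 18 h compound incubation, CCF4 detection.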

[10] = biological target: Androgen receptor (Homo sapiens) (UniProt P10275); test: qHTS assay for small molecule agonists of androgen receptor signaling (AID 588515; active = well fitted curve in the direction sought with a large enough effect in the signal ratio, with a control signal flat; the % refers to the signal ratio); details: AR-UAS-bla HEK293, beta-lactamase ratio, agonist 16 h; stronger effect = higher value
Chain of Androgen receptor (Homo sapiens) (P10275 whole entry, looked up): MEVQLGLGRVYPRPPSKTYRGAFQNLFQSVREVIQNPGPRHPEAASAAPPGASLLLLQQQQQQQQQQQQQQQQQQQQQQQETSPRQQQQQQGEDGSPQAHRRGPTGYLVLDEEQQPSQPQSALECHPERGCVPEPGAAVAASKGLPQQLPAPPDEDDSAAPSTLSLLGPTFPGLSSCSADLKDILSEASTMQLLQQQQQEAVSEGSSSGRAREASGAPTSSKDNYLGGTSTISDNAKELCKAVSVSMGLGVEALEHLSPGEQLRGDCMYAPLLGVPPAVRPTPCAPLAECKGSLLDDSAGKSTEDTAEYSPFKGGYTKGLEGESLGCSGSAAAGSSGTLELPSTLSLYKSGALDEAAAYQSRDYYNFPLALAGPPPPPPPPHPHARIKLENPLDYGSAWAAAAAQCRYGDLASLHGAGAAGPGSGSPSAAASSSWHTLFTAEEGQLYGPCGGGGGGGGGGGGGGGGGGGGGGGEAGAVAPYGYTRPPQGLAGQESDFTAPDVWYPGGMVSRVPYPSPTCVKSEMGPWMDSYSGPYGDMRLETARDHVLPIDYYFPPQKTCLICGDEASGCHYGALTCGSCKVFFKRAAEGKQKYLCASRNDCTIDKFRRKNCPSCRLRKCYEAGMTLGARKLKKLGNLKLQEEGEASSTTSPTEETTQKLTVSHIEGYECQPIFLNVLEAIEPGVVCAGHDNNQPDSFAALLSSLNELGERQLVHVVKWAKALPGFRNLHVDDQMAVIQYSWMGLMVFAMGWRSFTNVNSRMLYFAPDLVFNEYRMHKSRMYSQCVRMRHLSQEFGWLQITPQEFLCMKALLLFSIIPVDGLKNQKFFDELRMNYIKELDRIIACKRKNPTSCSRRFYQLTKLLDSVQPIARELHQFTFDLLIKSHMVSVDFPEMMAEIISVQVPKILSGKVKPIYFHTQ
Method in brief: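 Stimulation of an AR-responsive β-lactamase reporter in GripTite HEK293 cells was measured after 16 h compound exposure at 37 °C, via CCF4 fluorescence after 2 h RT. EC50 from Hill fits, normalized to R1881 at 30 nM.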

[11] = biological target: Androgen receptor (Homo sapiens) (UniProt P10275); test: qHTS assay for small molecule antagonists of androgen receptor signaling (AID 588516; active = well fitted curve in the direction sought with a large enough effect in the signal ratio, with a control signal flat, not every such curve was filed as active; the % refers to the signal ratio)
Method in brief: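 HEK293 AR-UAS-bla cells, 10% dialyzed FBS medium; cpd titration + R1881 10 nM final, 16 h 37 C; CCF4 2 h RT; FRET ratio; IC50/efficacy via Hill fit.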

[12] = biological target: DNA dC->dU-editing enzyme APOBEC-3G (Homo sapiens) (UniProt Q9HC16); test: qHTS for inhibitors of Vif-A3G interactions: Validation (AID 588379)
Chain of DNA dC->dU-editing enzyme APOBEC-3G (Homo sapiens) (Q9HC16 whole entry, looked up): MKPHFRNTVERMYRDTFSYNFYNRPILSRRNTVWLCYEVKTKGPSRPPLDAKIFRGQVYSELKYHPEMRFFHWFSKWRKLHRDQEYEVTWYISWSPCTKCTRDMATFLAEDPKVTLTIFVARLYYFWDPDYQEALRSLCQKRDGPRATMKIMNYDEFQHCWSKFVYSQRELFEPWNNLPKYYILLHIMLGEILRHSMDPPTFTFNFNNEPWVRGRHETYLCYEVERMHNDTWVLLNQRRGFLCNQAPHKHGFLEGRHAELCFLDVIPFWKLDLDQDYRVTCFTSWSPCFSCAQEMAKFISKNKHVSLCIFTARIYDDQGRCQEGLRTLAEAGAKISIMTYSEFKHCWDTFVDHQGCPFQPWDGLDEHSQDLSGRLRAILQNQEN
Method in brief: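 Yellow fluorescence (Ex 488, Em 500-530) of Vif-coexpressing HeLa A3G-eYFP cells, scanned by Acumen cytometer, reports blocked A3G degradation. Cells plated at 700/well overnight at 37 deg C before compound addition, then a further overnight compound incubation at 37 deg C.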

In the case of `COC(=O)Nc1nc2ccc(C(=O)c3ccccc3)cc2[nH]1`, the Potency [1] is reported as “inactive”.

In the case of `CCc1cc(C(N)=S)ccn1`, the Potency [1] is reported as “inactive”, the activation [2] is reported as 1.04% (inactive) and the outcome [3] is reported as “inactive”. For the same molecule, the max response [4] was -62.7% and 18.6% and the outcome [5] was “inactive”.

With `COc1ncnc(NS(=O)(=O)c2ccc(N)cc2)c1OC` the Potency [1] was “inactive”.

For `CC(=O)Oc1ccccc1C(=O)Nc1ncc([N+](=O)[O-])s1`, the Potency [1] was “inactive”, the Potency [6] was “inactive” and the activation [2] was -4.89% (inactive). The max response [4] was -31.7% and the outcome [5] was “inactive”.

In the case of `Cc1cc(NS(=O)(=O)c2ccc(N)cc2)no1`, the outcome [7] is reported as “inactive”, the activation [2] is reported as 9.43% (inactive) and the outcome [3] is reported as “inactive”. The outcome [8] was “inactive”.

For `NNC(=O)c1ccncc1`, the Potency [1] was “inactive”, the Potency [6] was “inactive” and the outcome [9] was “inactive”. For the same molecule, the activation [2] was -1.09% (inactive), the outcome [3] was “inactive” and the max response [4] was 0.593%. The outcome [5] was “inactive” and the outcome [8] was “inactive”.

With `Cc1nnc(NS(=O)(=O)c2ccc(N)cc2)s1` the Potency [1] was “inactive”, the Potency [6] was “inactive” and the outcome [9] was “inactive”. For the same molecule, the activation [10] was -1.65% (inactive), the outcome [11] was “inactive” and the outcome [8] was “inactive”.

In the case of `CC1=NN(c2ccccc2)C(=O)C1`, the Potency [1] is reported as “inactive”, the outcome [12] is reported as “inactive” and the Potency [6] is reported as “inactive”. The outcome [9] was “inactive”, the outcome [7] was “inactive” and the outcome [3] was “inactive”. The max response [4] was -24.3%, the outcome [5] was “inactive” and the outcome [8] was “inactive”.

With `COc1ccc2cc3[n+](cc2c1OC)CCc1cc2c(cc1-3)OCO2` the Potency [1] was “inactive”, the Potency [6] was “inactive” and the activation [2] was 1.14% (inactive). The outcome [8] was “inactive”.

In the case of `CC[C@H](C)C(=O)O[C@H]1C[C@@H](C)C=C2C=C[C@H](C)[C@H](CC[C@@H]3C[C@@H](O)CC(=O)O3)[C@H]21`, the Potency [6] is reported as “inactive”, the outcome [9] is reported as “inactive” and the activation [2] is reported as -4.54% (inactive). The outcome [8] was “inactive”.

In the case of `CC(=O)CC(c1ccccc1)c1c(O)c2ccccc2oc1=O` (centres undefined), the Potency [1] is reported as “inactive”.

With `O=c1oc2c(O)c(O)cc3c(=O)oc4c(O)c(O)cc1c4c23` the outcome [12] was “inactive”.

With `Cc1ccnc2c1NC(=O)c1cccnc1N2C1CC1` the Potency [1] was “inactive”, the outcome [7] was “inactive” and the activation [2] was -5.33% (inactive). For the same molecule, the outcome [3] was “inactive”, the max response [4] was 14.9% and the outcome [5] was “inactive”. The outcome [8] was “inactive”.

In the case of `CC[C@H](NC(C)C)[C@H](O)c1ccc(O)c2[nH]c(=O)ccc12`, the Potency [1] is reported as “inactive” and the outcome [12] is reported as “inactive”.

With `Cc1ncc([N+](=O)[O-])n1CCO` the Potency [1] was “inactive”, the Potency [6] was “inactive” and the outcome [9] was “inactive”. The max response [4] was -0.982%, the outcome [5] was “inactive” and the outcome [8] was “inactive”.

For `N=C(N)c1ccc(OCCCCCOc2ccc(C(=N)N)cc2)cc1`, the Potency [1] was “inactive”, the Potency [6] was “inactive” and the outcome [9] was “inactive”. The activation [2] was -5.79% (inactive) and -1.59% (inactive), the outcome [3] was “inactive” and the max response [4] was -25.7%. The outcome [5] was “inactive”.

In the case of `O=S(=O)(c1cccc2cnccc12)N1CCCNCC1`, the Potency [1] is reported as “inactive” and the outcome [12] is reported as “inactive”.

For `COc1cc(NS(=O)(=O)c2ccc(N)cc2)nc(OC)n1`, the Potency [1] was “inactive”.
